# Assay results as given in PubChem BioAssay (NCATS).
# Results filed as inconclusive are left out. A number with no mark means an inactive call. Calls of active or inactive are those of the source. The call rests on the fitted dose curve; in most records, active means well fitted inhibition curve with a large enough effect; inconclusive means small, poorly fitted or top-dose-only effect; inactive means flat fitted curve, though single readings scatter.
# Key:
# Assay in all cases: Cytotoxic Profiling of Annotated Libraries Using Quantitative High-Throughput Screening (AID 1296008); further: nearly all actives have a fitted effect of over 60% in size
# Conditions in all cases: Five cell lines viability, CellTiter-Glo ATP luminescence, 48-72 h; max response: hits give low values
# HEK293 = system: HEK293
# In short: (§1)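 Compounds were pin-transferred onto cells and incubated 48 or 72 hr at 37 degree Celsius, 95% humidity. CellTiter-Glo was added, plates sat 10 min at room temperature, then ATP-coupled luminescence was imaged as the viability read-out.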
# HaCat = system: HaCat
# In short: as §1
# KB-3-1 = system: KB-3-1
# In short: as §1
# NIH3T3 = system: NIH3T3
# In short: as §1
# On the % scale 0 is the no-effect control and ±100 the full control effect; potency means the concentration at half of the fitted maximal effect.
structure (smiles),measurement,setting,value
CC1=CC(=O)CC(C)(C)C1/C=C/C(C)O[C@@H]1O[C@H](CO)[C@@H](O)[C@H](O)[C@H]1O[C@@H]1OC[C@](O)(CO)[C@H]1O (stereo partly drawn),max response,HEK293,1.02%
same,max response,HaCat,4.57%
same,max response,KB-3-1,2.75%
same,max response,NIH3T3,3.26%
C[C@@H]1COCCN1c1cc(C2(S(C)(=O)=O)CC2)nc(-c2cccc3[nH]ccc23)n1,Potency,HEK293,1460 nM (active)
same,Potency,HaCat,5800 nM (active)
same,Potency,KB-3-1,2590 nM (active)
same,Potency,NIH3T3,2060 nM (active)
CC[C@H]1OC(=O)[C@H](C)[C@@H](O[C@H]2C[C@@](C)(OC)[C@@H](O)[C@H](C)O2)[C@H](C)[C@@H](O[C@@H]2O[C@H](C)C[C@H](N(C)C)[C@H]2O)[C@](C)(O)C[C@@H](C)C(=O)[C@H](C)[C@H]2OC(=O)O[C@@]21C,max response,HEK293,-4.98%
same,max response,HaCat,-4.77%
same,max response,KB-3-1,7.84%
same,max response,NIH3T3,3.61%
C=C(C(=O)OC)C1C(O)CC2(C)C(O)CCC(=O)C2C1O (stereo not drawn),max response,HEK293,-7.45%
same,outcome,HaCat,inactive
same,max response,KB-3-1,2.14%
same,max response,NIH3T3,3.84%
COC(=O)C1(C)CCC2(C(=O)O)CCC3(C)C(=CCC4C5(C)CC(O)C(OC6OCC(O)C(O)C6O)C(C)(CO)C5CCC43C)C2C1 (stereo not drawn),max response,HEK293,0.887%
same,max response,HaCat,-27.2%
same,max response,KB-3-1,9.85%
same,max response,NIH3T3,-9.3%
CC12CCC3c4ccc(O)cc4CCC3C1CC(OC1OC(C(=O)O)C(O)C(O)C1O)C2O (stereo not drawn),max response,HEK293,4.04%
same,max response,HaCat,-15%
same,outcome,KB-3-1,inactive
same,max response,NIH3T3,4.17%
CC1(C)CC[C@]2(CO[C@@H]3O[C@H](CO)[C@@H](O)[C@H](O)[C@H]3O)[C@@H](O)C[C@]3(C)C(=CCC4[C@@]5(C)CC[C@H](O[C@@H]6O[C@H](CO[C@@H]7O[C@H](CO[C@@H]8OC[C@@H](O)[C@H](O)[C@H]8O)[C@@H](O)[C@H](O)[C@H]7O)[C@@H](O)[C@H](O)[C@H]6O)C(C)(C)C5CC[C@]43C)[C@@H]2C1 (stereo partly drawn),max response,HEK293,-6.51%
same,max response,HaCat,-32.8%
same,max response,KB-3-1,-2.27%
same,max response,NIH3T3,-21.6%
CC(=O)C1=CCC2C3CCC4CC(O[C@@H]5O[C@H](CO)[C@@H](O[C@@H]6O[C@@H](C)[C@H](O)[C@@H](O)[C@H]6O)[C@H](O)[C@H]5O[C@@H]5O[C@H](CO)[C@@H](O)[C@H](O)[C@H]5O)CCC4(C)C3CCC12C (stereo partly drawn),max response,HEK293,-11.1%
same,max response,HaCat,-22.8%
same,outcome,KB-3-1,inactive
same,max response,NIH3T3,-4.06%
CC(=O)CC1CCC(C(C)C(=O)OCC(O)CO)O1 (stereo not drawn),max response,HEK293,-3.6%
same,max response,HaCat,-2.79%
same,outcome,KB-3-1,inactive
same,max response,NIH3T3,-24.7%
COc1cc2oc(-c3ccc(O)cc3O)cc2c(OC)c1CC=C(C)C,max response,HEK293,3%
same,max response,HaCat,-6.75%
same,max response,KB-3-1,-1.08%
same,max response,NIH3T3,2.22%
COc1cc(C)c(C(=O)O[C@H]2[C@@H](OC(C)=O)[C@H](n3ccc(=O)[nH]c3=O)O[C@@H]2CO)c(OC)c1,max response,HEK293,-0.552%
same,max response,HaCat,-9.32%
same,max response,KB-3-1,0.943%
same,max response,NIH3T3,-14.4%
C1CCC[C@H]2CCCN3CC[C@@H](CCCCCC[C@@H]4CCCN5CC[C@@H](CC1)O[C@@H]45)O[C@@H]23,max response,HEK293,4.46%
same,max response,HaCat,-0.73%
same,max response,KB-3-1,8.9%
same,max response,NIH3T3,2.62%
CC(=O)OC1C(c2ccccc2)CCC(c2ccccc2)C1OC(C)=O (stereo not drawn),max response,HEK293,-10.8%
same,max response,HaCat,3.27%
same,max response,KB-3-1,7.87%
same,max response,NIH3T3,0.126%
COc1cc([C@H]2c3cc(O)c(OC)cc3C[C@@H](CO[C@@H]3O[C@H](CO)[C@@H](O)[C@H](O)[C@H]3O)[C@@H]2CO)ccc1O,max response,HEK293,-2.47%
same,max response,HaCat,-4.19%
same,outcome,KB-3-1,inactive
same,max response,NIH3T3,-0.225%
O=C(OC1C=C(CO)C2C(OC3OC(CO)C(O)C(O)C3O)OC=CC12)c1ccc(O)cc1 (stereo not drawn),max response,HEK293,-4.58%
same,max response,HaCat,-13.5%
same,outcome,KB-3-1,inactive
same,outcome,NIH3T3,inactive
CCCn1c(=O)c2[nH]c(-c3ccc(OCC(=O)O)cc3)nc2n(CCC)c1=O,max response,HEK293,-2.68%
same,max response,HaCat,-4.84%
same,outcome,KB-3-1,inactive
same,max response,NIH3T3,-3.27%
Cc1ccc(NC(=O)C(=O)NC2CC(C)(C)NC(C)(C)C2)cc1,max response,HEK293,1.35%
same,max response,HaCat,-22.4%
same,max response,KB-3-1,-0.25%
same,max response,NIH3T3,-7%
CCc1c(-c2ccccc2)c(-c2ccccc2)nn1-c1ccccc1-c1cccc(OCC(=O)O)c1,max response,HEK293,-14.2%
same,max response,HaCat,-10.2%
same,outcome,KB-3-1,inactive
same,max response,NIH3T3,0.468%
C[C@H](C/C=C/C(C)(C)O)[C@H]1CC[C@@]2(C)[C@@H]3[C@@H](O[C@@H]4O[C@H](CO)[C@@H](O)[C@H](O)[C@H]4O)C=C4C(CC[C@H](O)C4(C)C)[C@]3(C=O)CC[C@]12C (stereo partly drawn),max response,HEK293,-5.89%
same,max response,HaCat,-5.49%
same,max response,KB-3-1,8.11%
same,max response,NIH3T3,3.81%
Cc1ccccc1CN1C2=NCCN2C(=O)C2=C1CCN(Cc1ccccc1)C2,max response,HEK293,-7.79%
same,max response,HaCat,-42.7%
same,max response,KB-3-1,-23.4%
same,max response,NIH3T3,-0.888%
CC(C)S(=O)(=O)N[C@H]1CCOC[C@@H]1c1ccc(-c2ccc(C#N)s2)cc1,max response,HEK293,-111%
same,outcome,HaCat,inactive
same,outcome,KB-3-1,inactive
same,max response,NIH3T3,-6.39%
CC1=C2C[C@H]3O[C@@]3(C)CCC3O[C@@]3(C)C[C@@]2(O)OC1=O (stereo partly drawn),max response,HEK293,-4.05%
same,max response,HaCat,-4.97%
same,outcome,KB-3-1,inactive
same,max response,NIH3T3,2.41%
CC(=O)OC1CC2(C)C3=CCC4(C)C5C(O)C(O)C(C(C)C)C5(C)CCC4(C)C3CCC2C(C)(C)C1OC1OC(CO)C(O)C(O)C1O (stereo not drawn),max response,HEK293,-1.39%
same,max response,HaCat,-3%
same,max response,KB-3-1,2.57%
same,max response,NIH3T3,4.87%
CC(=O)CCC1=C(C)C(O[C@@H]2O[C@H](CO)[C@@H](O)[C@H](O)[C@H]2O)C(O)CC1(C)C (stereo partly drawn),max response,HEK293,0.019%
same,max response,HaCat,1.46%
same,max response,KB-3-1,1.06%
same,max response,NIH3T3,3.13%
C=C1C(O)C[C@@H]2C(C(=O)O)=CO[C@@H](O[C@@H]3O[C@H](CO)[C@@H](O)[C@H](O)[C@H]3OC(=O)c3ccc(O)cc3)[C@H]12 (stereo partly drawn),max response,HEK293,-0.967%
same,max response,HaCat,0.151%
same,outcome,KB-3-1,inactive
same,max response,NIH3T3,4.25%
CC1(C)CC[C@]2(C(=O)O[C@@H]3O[C@H](CO)[C@@H](O)[C@H](O)[C@H]3O)CC[C@]3(C)C(=CCC4[C@@]5(C)CC[C@H](O[C@@H]6O[C@H](C(=O)O)[C@@H](O)[C@H](O)[C@H]6O)[C@@](C)(CO)C5CC[C@]43C)C2C1 (stereo partly drawn),max response,HEK293,-6.82%
same,outcome,HaCat,inactive
same,max response,KB-3-1,-0.849%
same,max response,NIH3T3,-2.22%
O=C1C=CC(O)(/C=C/C(=O)OC[C@H]2O[C@@H](Oc3ccc(O)cc3)[C@H](O)[C@@H](O)[C@@H]2O)C=C1,max response,HEK293,-4.12%
same,max response,HaCat,4.51%
same,max response,KB-3-1,-7.33%
same,max response,NIH3T3,-0.599%
CC1(O)CCCC2(C)C1CCC13CC(CO)C(CCC12)C3 (stereo not drawn),max response,HEK293,-21.4%
same,max response,HaCat,2.13%
same,outcome,KB-3-1,inactive
same,max response,NIH3T3,-0.27%
CC(C)[N+]1(C)C2CCC1CC(OC(=O)C(CO)c1ccccc1)C2 (stereo not drawn),max response,HEK293,-4.72%
same,max response,HaCat,-18.4%
same,max response,KB-3-1,-2.64%
same,max response,NIH3T3,-9.66%
C[C@@H]1O[C@@H](O[C@H]2[C@H](OC(=O)[C@]34CCC(C)(C)C[C@H]3C3=CCC5[C@@]6(C)C[C@H](O)[C@H](O[C@@H]7O[C@H](CO)[C@@H](O[C@H]8OC[C@](O)(CO)[C@H]8O)[C@H](O)[C@H]7O)[C@@](C)(CO)C6[C@H](O)C[C@@]5(C)[C@]3(C)C[C@H]4O)OC[C@H](O)[C@@H]2O)[C@H](O)[C@H](O)[C@H]1O[C@@H]1OC[C@@H](O)[C@H](O[C@@H]2OC[C@](O)(CO)[C@H]2O)[C@H]1O (stereo partly drawn),max response,HEK293,0.437%
same,max response,HaCat,-7.37%
same,max response,KB-3-1,8.08%
same,max response,NIH3T3,-0.781%
COc1ccc(C(O)C(C)OC2OC(CO)C(O)C(O)C2O)cc1 (stereo not drawn),max response,HEK293,0.525%
same,max response,HaCat,1.16%
same,outcome,KB-3-1,inactive
same,max response,NIH3T3,-2.23%
Cc1cc(C)nc(NS(=O)(=O)c2ccc(NC(=S)NC(=O)COc3ccc(Br)cc3Cl)cc2)n1,max response,HEK293,2.6%
same,max response,HaCat,-3.13%
same,max response,KB-3-1,8.68%
same,max response,NIH3T3,-1.58%
OC[C@H]1O[C@@H](OCCc2ccccc2)[C@H](O[C@@H]2OC[C@](O)(CO)[C@H]2O)[C@@H](O)[C@@H]1O,max response,HEK293,-11.4%
same,max response,HaCat,0.135%
same,outcome,KB-3-1,inactive
same,max response,NIH3T3,1.81%
C[C@@H]1C(=O)O[C@H]2[C@H](O)C34[C@H]5C[C@@H](C(C)(C)C)C36[C@@H](OC(=O)[C@@H]6O)O[C@@]4(C(=O)O5)[C@@]12O (stereo partly drawn),max response,HEK293,-1.33%
same,max response,HaCat,-29.1%
same,max response,KB-3-1,-3.61%
same,max response,NIH3T3,-2.5%
NC(=O)C(CCC(F)(F)F)N(Cc1ccc(-c2ncon2)cc1F)S(=O)(=O)c1ccc(Cl)cc1 (stereo not drawn),max response,HEK293,-83.5%
same,max response,HaCat,-84.6%
same,max response,KB-3-1,-38%
same,max response,NIH3T3,-69%
CC(C)(C)OC(=O)N1CCC(OCc2nc(-c3ccncc3)no2)CC1,max response,HEK293,0.811%
same,max response,HaCat,4.75%
same,max response,KB-3-1,-6.38%
same,max response,NIH3T3,-1.32%
C[C@@H]1O[C@@H](OC[C@H]2O[C@@H](OC(CCCCc3ccc(O)cc3)CCc3ccc(O)cc3)[C@H](O)[C@@H](O)[C@@H]2O)[C@H](O)[C@H](O)[C@H]1O (stereo partly drawn),max response,HEK293,1.77%
same,max response,HaCat,-5.01%
same,outcome,KB-3-1,inactive
same,max response,NIH3T3,-4.82%
